HCMV antiviral = inhibitors of human cytomegalovirus. HFF cells, HCMV-luciferase reporter, 72 h; stronger effect = lower value. activity change, negative = inhibition, % at 57.5 µM. 410,000 tested, 4.5% active; in the data active = activity change below about -60%; inconclusive = no clear call, values can overlap the other calls; inactive = above about -39%
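Compounds were evaluated in HFFs infected with an HCMV luciferase reporter virus (MOI 1 PFU/cell). Luciferase in lysates collected 72 h post infection served as the replication measure.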
Pf growth 96h = inhibits malaria parasite growth, 96 h. 320,000 tested, 6.9% active. P. falciparum luciferase reporter growth, 96 h. Potency, µM (series often up to 28.7 µM), usual class: inhibitors
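Readout is luminescence from an integrated firefly luciferase in P. falciparum. Red cells, 2% hematocrit and 0.05% parasitemia final, were cultured with compound through two parasite generations (96 hours) at 37 C, 5% CO2.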
Pf growth 48h = inhibits P. falciparum growth in the first generation, 48 h | 310,000 tested, 5.9% active | P. falciparum luciferase growth in erythrocytes, 48 h | Potency, µM (doses to about 28.7 µM), most hits filed as inhibitors
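Here the parasites carry a stable luciferase gene and grow inside erythrocytes in Albumax-based RPMI medium with compound for one erythrocytic cycle. Activity is scored as loss of luminescent signal.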
HCV inh = blocks hepatitis C virus; Huh7.5.1 HCVcc-Cre infection, luciferase reporter, 44 h; Potency, µM (top dose mostly 41.8 µM), hits mostly inhibitors; 340,000 tested, 3.4% active; AID 651820
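Infectious HCVcc-Cre (~0.5 moi) was added to cells just after compound, with cells seeded 4 h earlier at 1,000 per well. Luciferase activity after 44 h culture reported infection; substrate was incubated 15 min at room temperature before reading.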
Sm TGR inh = inhibitors of Schistosoma mansoni thioredoxin glutathione reductase; Q962Y6; purified TGR, DTNB reduction, TNB absorbance 405 nm; Potency, µM (highest dose often 114 µM), usual class: inhibitors; 360,000 tested, 3% active; AID 485364; also: nearly all actives have a fitted effect of over 60% in size
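First, TGR (20 nM dispensed) and NADPH were mixed with compound. Second, a 15 min room-temperature incubation followed. Third, further NADPH and then DTNB were added to start the reaction. Finally, TNB absorbance was monitored kinetically.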
SARS PLpro yeast = SARS-CoV PLP inhibition in yeast; S. cerevisiae expressing SARS-CoV PLpro, growth rescue; Potency, µM (highest dose often 32.9 µM), usual class: activators; 330,000 tested, 0.19% active; AID 485353; calls by dose curve; also: nearly all actives have a fitted effect of over 55% in size
Of the large screens only hits and unclear results are named; the others gave an inactive call. This is a sample that favours compounds with a hit; in the whole collection about 15% have one here. Unless noted, calls follow the shape of the dose curve; as a rule, active = well fitted curve in the direction sought with a large enough effect; inconclusive = small, poorly fitted or top-dose-only effect, or another doubt; inactive = no such curve, though single readings can be large; an effect the other way counts as inactive or inconclusive.

Cc1c(C(=O)N2CCCCC2)c(S(=O)(=O)NCc2ccc(F)cc2)c(C)n1C	Sm TGR inh inconclusive
O=C(Nc1ccc(F)cc1)c1nn(-c2ccccc2)c(=O)cc1Cl	HCMV antiviral -100.2, HCV inh 6.31µM (no result: Sm TGR inh)
Cc1sc2ncnc(N3CCC(C(=O)NNC(=O)c4ccccc4Cl)CC3)c2c1C	Pf growth 96h 8.3µM, Pf growth 48h inconclusive, HCV inh inconclusive
CC1(C)CC(=O)C=C(C(=O)NC2CCCc3c2cnn3-c2cc(F)cc(F)c2)O1 (configuration not stated)	none
Cc1ccc(CN2CCN(/N=C/c3ccc(C(=O)O)cc3)CC2)cc1	none
CSc1nc2ccccc2n1CC(=O)Nc1ccccc1	none
O=C(CSc1cc(Cl)ccc1Cl)NC1CCCc2ccccc21 (configuration not stated)	HCMV antiviral inconclusive, Pf growth 96h inconclusive, HCV inh inconclusive
COc1cc(NC(=S)N2CCN(S(=O)(=O)c3ccc(F)cc3)CC2)cc(OC)c1	Pf growth 48h 2.3µM
COc1ccc(N2CCn3c2nc2c3c(=O)n(CCCc3ccccc3)c(=O)n2C)c(OC)c1	HCMV antiviral -90.5, Pf growth 96h inconclusive, Pf growth 48h inconclusive, HCV inh 14.1µM
COc1ccccc1N(CC(=O)N1CCN(Cc2ccccc2)CC1)S(=O)(=O)c1ccccc1	none (no result: Pf growth 96h, Pf growth 48h, HCV inh, Sm TGR inh, SARS PLpro yeast)
COC(=O)C1=C(C)NC2=C(C(=O)CC(C)(C)C2)C1c1cccc(C)n1 (configuration not stated)	Pf growth 96h inconclusive
O=C(Nc1nnc(-c2ccc(F)cc2)o1)C1CCCN1S(=O)(=O)c1cccs1 (configuration not stated)	none
CCOC(=O)c1cc(-c2ccccc2)sc1NC(=O)C(C)(C)C	Pf growth 96h inconclusive, Pf growth 48h 9.3µM
CCC(C)n1c(=O)c2sccc2n2c(CCCC(=O)N3CCC(C(N)=O)CC3)nnc12 (configuration not stated)	Sm TGR inh 7.1µM
COC(=O)CCCC1=CC2=CC(=O)C(C)(OC(=O)c3cccs3)C(=O)C2=CN1Cc1ccccc1 (configuration not stated)	Pf growth 96h inconclusive, Pf growth 48h 13.1µM
Cc1ccc(N2C(=O)CC(Cc3ccc(Cl)cc3)C2=O)cc1 (configuration not stated)	none
CCCCNc1nc(NC)nc(Cl)c1SC	Pf growth 96h inconclusive
COc1ccc(CC(=O)NNC(=O)c2cccs2)cc1	HCMV antiviral inconclusive, Pf growth 96h 2.94µM
COc1ccc(C(CNC(=O)c2ccc(OC)c(S(=O)(=O)N3CCCC3)c2)N2CCCC2)cc1 (configuration not stated)	Pf growth 96h 10.4µM, Pf growth 48h inconclusive
Cc1ccc(CNC(=O)COC(=O)C2CC2)cc1	none
CC(NC(=O)Nc1ccc([N+](=O)[O-])cc1)C(c1ccccc1)N1CCOCC1 (configuration not stated)	Pf growth 96h inconclusive, Pf growth 48h inconclusive, Sm TGR inh 28.2µM
CC12C(=O)N(c3cccc4cccnc34)C(=O)C1C1C=CC2C1 (configuration not stated)	Pf growth 96h 6.6µM (no result: Pf growth 48h)
Cc1ccc(S(=O)(=O)CCC(=O)OC(C)C(=O)N2CCc3ccccc32)cc1 (configuration not stated)	Pf growth 48h inconclusive
CC(C)C[C@H]1CNC(=S)N1CC1CCCN1C[C@H](Cc1ccc(O)cc1)N1C[C@H](Cc2ccccc2)N(CC2CCCCC2)C1=S (some centres not stated)	HCMV antiviral -62, HCV inh 11µM (no result: Pf growth 96h, Pf growth 48h, Sm TGR inh, SARS PLpro yeast)
Cn1ccnc1SCC(=O)Nc1cc(Cl)ccc1Cl	none (no result: Pf growth 96h, Pf growth 48h, HCV inh, SARS PLpro yeast)
COc1cccc(C2C(=O)N(C3CCCCC3)CC(=O)N2Cc2ccc(Cl)cc2)c1 (configuration not stated)	HCMV antiviral -68.2 (no result: Pf growth 96h, Pf growth 48h, HCV inh, SARS PLpro yeast)
C/C(Cl)=C/Cc1c(C)[nH]c2c(ccc3ccccc32)c1=O	Pf growth 48h 0.185µM, HCV inh inconclusive
CN(Cc1ccccc1)S(=O)(=O)c1nnc(NC(=O)c2cccc(Cl)c2)s1	HCMV antiviral inconclusive (no result: Pf growth 96h, Pf growth 48h, HCV inh, SARS PLpro yeast)
COc1cc(C[C@@H](C)[C@@H](C)Cc2ccc(O)c(OC)c2)ccc1O	none (no result: Pf growth 96h, Pf growth 48h, Sm TGR inh)
N#C/C(=N\Nc1ccccc1)C(N)=S	Pf growth 48h inconclusive
Cc1cccc[n+]1CC(=O)c1ccc([N+](=O)[O-])cc1	HCMV antiviral -87, HCV inh inconclusive (no result: Pf growth 96h, Pf growth 48h, Sm TGR inh, SARS PLpro yeast)
COc1ccc(OCCC(=O)OCC(=O)NCc2ccc(F)cc2)cc1	none
Cc1c(C)n2c(SCC(=O)N3CCN(c4ccccc4)CC3)nnc2[nH]c1=O	Pf growth 96h inconclusive, Pf growth 48h 3.29µM (no result: SARS PLpro yeast)
COc1cc(-c2cc(C(=O)N(C)Cc3ccccc3)c3ccccc3n2)cc(OC)c1OC	Pf growth 96h inconclusive, Pf growth 48h 13µM, HCV inh inconclusive
Cc1ccc(C)c(S(=O)(=O)N2CCCC2CNC(=O)C(=O)NCc2ccco2)c1 (configuration not stated)	Pf growth 48h inconclusive
CCOC(=O)C1=C(C)N=c2s/c(=C\c3ccncc3)c(=O)n2C1c1ccc2c(c1)OCO2 (configuration not stated)	Pf growth 48h 4.1µM, HCV inh inconclusive
OCCN1CCN(Cc2cc(Cl)c3cccnc3c2O)CC1	Pf growth 96h inconclusive, HCV inh inconclusive, Sm TGR inh 45µM, SARS PLpro yeast 18µM (no result: Pf growth 48h)
CN(C)C(=O)c1cccc(-c2cccc(-c3nc(C(=O)NCc4ccccc4)cc4c3[C@@H](CCO)N(S(=O)C(C)(C)C)C4)c2)c1 (some centres not stated)	HCMV antiviral -60.7 (no result: Pf growth 96h, Pf growth 48h, HCV inh, Sm TGR inh, SARS PLpro yeast)
Cc1ccc2nsnc2c1NC(=O)c1ccc(-c2cc(Cl)ccc2Cl)o1	HCMV antiviral inconclusive, HCV inh inconclusive, Sm TGR inh 40µM
C=C1[C@@H](C)C2[C@H](Cc3ccccc3)NC(=O)[C@]23OC(=O)CC[C@H](O)CCC[C@H](C)C/C=C/[C@H]3[C@@H]1O (some centres not stated)	Pf growth 96h 0.37µM, Pf growth 48h 0.928µM (no result: HCMV antiviral, HCV inh)
N#Cc1ccccc1NC(=O)COC(=O)CSc1nc2ccccc2o1	Pf growth 96h 1µM
O=c1c(CN2CCN(c3ccccn3)CC2)coc2ccccc12	HCMV antiviral inconclusive, Sm TGR inh inconclusive
CC1=NN(c2cccc(F)c2)C(=O)/C1=C/c1ccc(N(C)C)cc1	Pf growth 96h inconclusive
CCOC(=O)CSc1nc(C(C)C)nc2ccccc12	Pf growth 96h 13µM
CN(Cc1ccccc1)C(=S)Nc1cccnc1	none
CC(=O)c1ccc(OCCCC(=O)NC2CCCc3ccccc32)cc1 (configuration not stated)	HCMV antiviral -85.8, HCV inh inconclusive
C/C=C(/C)C(=O)OC1c2c(ccc3ccc(=O)oc23)OC(C)(C)C1OC(C)=O (configuration not stated)	Pf growth 96h inconclusive, Pf growth 48h 8.3µM, HCV inh inconclusive
COc1cc(NC(=O)c2cc(-n3cnnc3)ccc2Cl)cc(OC)c1	Pf growth 96h 13µM, SARS PLpro yeast inconclusive
CCCN(CCC)S(=O)(=O)c1ccc(C(=O)Nc2ccc(S(=O)(=O)Nc3nnc(CC)s3)cc2)cc1	Pf growth 96h inconclusive, Pf growth 48h 12µM
Cc1nc(SCC(=O)Nc2c(C)n(C)n(-c3ccccc3)c2=O)c2cnn(-c3ccccc3)c2n1	HCV inh 25µM (no result: Pf growth 96h, Pf growth 48h, Sm TGR inh, SARS PLpro yeast)
O=C(CSc1nc2ccccc2o1)Nc1nc2ccccc2s1	none (no result: Pf growth 96h)
Cc1ccc(-n2ncc(C(=O)Nc3ccc4c(c3)OCCO4)c2C2CCN(C(=O)OC(C)(C)C)CC2)cc1C	HCMV antiviral active (no result: Pf growth 96h, Pf growth 48h, HCV inh, SARS PLpro yeast)
CCOC(=O)c1cc(C#N)c(N2CCNCC2)nc1C(F)(F)F	Pf growth 48h inconclusive, HCV inh inconclusive
O=C(c1ccc(-c2cccc(Cl)c2)o1)N1CCN(c2ccc([N+](=O)[O-])cc2)CC1	none
CCOC(=O)c1cnn(-c2ccc(C(=O)Nc3ccc(C(C)=O)cc3)cc2)c1N	none (no result: Pf growth 96h, Pf growth 48h, HCV inh, SARS PLpro yeast)

Screens as filed in PubChem BioAssay.
